The source of these data is ChEMBL document CHEMBL1157539, “Thousands of chemical starting points for antimalarial lead identification” (Nature, 2010).

Structures are written as SMILES. Fewer than 10 of roughly 13,000 compounds showed an effect of 50% or more. Not all results are given here.

The test system of the test is Plasmodium falciparum. Briefly: GSK_TCMDC: Inhibition of Plasmodium falciparum 3D7 LDH activity, using an LDH reporter assay. Test compounds present at 2uM. It is filed as functional, organism-based. Background: In a reporter assay the amount or activity of a reporter protein is the signal.
On to `Cc1c(-c2ccc(C(=O)NC3CC(C)(C)NC(C)(C)C3)cc2)[nH]c2cc(Cl)c(Cl)cc12`, for which the inhibition was 0%.
The compound `O=C(Nc1cccc(F)c1)c1ccc(C(=O)NC2CCN(CC3CCCCC3)CC2)cc1` showed an inhibition of 0%.
Regarding `CC(C)NCc1ccc(-c2ccc(NC(=O)c3ccc(C#N)cc3)cc2)cc1`, the inhibition was 0%.
Under `FC(F)(F)c1ccc2[nH]c(-c3ccc(-c4cccc(CN5CCN(c6ccncc6)CC5)c4)cc3)nc2c1` stands 2%.
Regarding `O=C(Nc1nc(-c2ccccn2)cc2ccccc12)c1cccc(Cl)c1`, the inhibition was 0%.
As for `NC(=O)C1CCN(Cc2cccc(-c3cccc(-c4nc5cc(F)ccc5[nH]4)c3)c2)CC1`, the inhibition came out at 3%.
Regarding `CC(C)(C)c1ccc(CNC(=O)c2ccc(CNC3CCC(N)CC3)s2)cc1` (configuration not stated), the inhibition was 4%.
Compound `CC1(C)N=C(N)N=C(N)N1c1ccc(Cl)c(Cl)c1` had an inhibition of 0%.
Turning to `Cc1cc(=NN=Cc2ccccc2Cl)c2ccc(F)cc2[nH]1`, the inhibition came to 0%.
In turn, `Cc1cc(CNCCCCCCCNCc2ccc(-c3ccccc3)cc2)ccc1O` came in with an inhibition of 0%.
The figure for `Cc1cc(=NN=Cc2ccc(F)cc2)c2ccc(C(F)(F)F)cc2[nH]1` is 0%; for `COc1cc(C=NN=c2cc(C)[nH]c3ccccc23)cc(OC)c1OC` it is 0%.
The compound `O=C(NCCc1ccccc1)N(Cc1ccccc1-c1ccc(CNC2CCCC2)cc1)C1CCN(Cc2ccccc2)CC1` displayed an inhibition of 1%.
Consider `CCN(CC)CCN(Cc1ccc(-c2ccc(C(F)(F)F)cc2)cc1)C(=O)Cn1c(CCc2cccc(F)c2F)nc(=O)c2ccc(F)cc21`, for which the inhibition is 3%.
`COc1ccc(CNCc2ccc(F)cc2)cc1-c1ccc(OC)c(S(=O)(=O)NCCN2CCCC2)c1` returned an inhibition of 5%.
In turn, `COc1ccc2c(N/N=C/c3cccc([N+](=O)[O-])c3)ccnc2c1` displayed an inhibition of 5%.
`CCCCN1CCN(CCCNc2c3ccccc3nc3ccccc23)CC1` yielded an inhibition of 0%.
On to `CON=Cc1ccn(-c2ccc(O)c3c2C[C@H]2C[C@H]4[C@H](N(C)C)C(O)=C(C(N)=O)C(=O)[C@@]4(O)C(O)=C2C3=O)c1`, for which the inhibition was determined as 0%.
Take `CN(C)Cc1ccc(-c2ccc3c(Nc4ccc(Cl)cc4F)ccnc3c2)o1`: the inhibition is 0%.
In the case of `CN(C)c1ccc(-c2nc3cc(N)ccc3[nH]2)cc1`, the inhibition is 0%.
On to `Cc1cc(O)c(-c2cccc(Oc3ccc(Cl)cc3)c2)c(C)n1`, for which the inhibition stood at 0%.
In turn, `O=C(CNC(=O)c1ccc(O)cc1)Nc1ccc(-c2cccc(-c3nc4cc(C(F)(F)F)ccc4[nH]3)c2)cc1` showed an inhibition of 3%.
In turn, `CCOc1cc[nH]c(=O)n1` registered an inhibition of 5%.
On to `O=C(NCCCCN1CCC(c2ccc3c(c2OCCO)CCCC3)CC1)c1ccc2oc(-c3ccc(C(F)(F)F)cc3)cc2c1`, for which the inhibition amounted to 4%.
The compound `FC(F)(F)COc1ccc2ccccc2c1CCNCCCCNCCc1c(OCC(F)(F)F)ccc2ccccc12` displayed an inhibition of 0%.
`COc1ccc2nccc(N3CCC(CCNCc4cc5c(cn4)OCCO5)CC3)c2n1`: the inhibition was determined as 7%.
Under `Cc1c2ccc(N(C)c3ccnc(Nc4ccc5c(c4)nc(NC(C)C)n5C)n3)cc2nn1C` stands 0%.
`COc1ccc(CNC(=O)Nc2cccc(-c3csc(NC(=N)N)n3)c2)cc1` came in with an inhibition of 1%.
For the compound `O=C(C=Cc1ccc(Cl)c(Cl)c1)NCCCCCN1CCC(CCNC(=O)/C=C/c2ccccc2)CC1`, the inhibition is 0%.
For the compound `CCN(CC)CCN(Cc1ccc(-c2ccc(C(F)(F)F)cc2)cc1)C(=O)Cn1c(CCc2ccc(F)cc2)nc(=O)c2ccccc21`, the inhibition amounted to 0%.
On to `Cn1cccc1C(=O)C(=O)Nc1cccc(-c2ccc(-c3nc4cc(C(F)(F)F)ccc4[nH]3)cc2)c1`, for which the inhibition was 0%.
In turn, `CC(=O)Nc1ccc(C(=O)Nc2cccc(-c3cccc(-c4nc5cc(F)ccc5[nH]4)c3)c2)cn1` registered an inhibition of 1%.
Consider `Nc1ncc(-c2ccc3nccc(-c4ccncc4)c3c2)cc1S(=O)(=O)N1CCCCC1`, for which the inhibition is 3%.
Under `Cc1cc(NCC(c2ccccc2)c2ccccc2)nc(NCC2CCCCC2)n1` stands 3%; under `N#Cc1cccc(C(=O)Nc2ccc(-c3ccc(CN4CCCC4)cc3)cc2)c1`, 0%; under `Cc1[nH]c(C)c(-c2ccc(OCc3cc(F)cc(F)c3)nc2)c(=O)c1Cl`, 0%.
`CC(=O)Nc1ccc(CCNC(C)Cc2ccc(C(=O)Nc3ccc(CC(C)NCCc4cccc(Cl)c4)cc3)cc2)cc1` (configuration not stated): the inhibition amounted to 0%.
Compound `c1cc(-c2ccc(CNCCCN3CCOCC3)cc2)cc(-c2nc3ccccc3[nH]2)c1` gave an inhibition of 0%.
The compound `Clc1ccccc1C=NN=c1cc[nH]c2ccccc12` gave an inhibition of 0%.
With `O=C1CCCN1CCCNCc1ccc(-c2ccc(-c3nc4cc(F)ccc4[nH]3)cc2)cc1`, the inhibition is 0%.
Compound `Cc1[nH]c(C)c(-c2ccc(C#Cc3ccc(F)cc3F)cc2)c(=O)c1Br` registered an inhibition of 0%.
The figure for `COc1ccc(OC)c(-c2ccc(=O)n(CC(=O)Nc3cccc4ccccc34)n2)c1` is 3%; for `CC(C)(C)c1ccc(CNC(=O)/C=C/c2ccc(-c3nc4cc(C(C)(C)C)ccc4[nH]3)cc2)cc1` it is 0%.
For `CN(C)CCCN1CCN(Cc2ccc(-c3ccc(-c4nc5ccccc5[nH]4)s3)cc2)CC1`, the inhibition came out at 4%.
On to `CC(C)Nc1nc(NCCc2c[nH]cn2)nc(Nc2ccc(Oc3ccccc3)cc2)n1`, for which the inhibition was determined as 1%.
Compound `CN1CCC(NC(=O)c2cc(Oc3ccc4c(c3)CCN4C(=O)Nc3cccc(C(F)(F)F)c3)ccn2)CC1` displayed an inhibition of 0%.
As to `FC(F)(F)COc1c(CCNCCCCNCCc2ccc3ccccc3c2OCC(F)(F)F)ccc2ccccc12`, the inhibition came to 0%.
The compound `CN(CCN)Cc1cccc(-c2cccc(-c3nc4cc(C(F)(F)F)ccc4[nH]3)c2)c1` displayed an inhibition of 0%.
On to `CC(C)CCCC(C)NC[C@@H](O)[C@H](Cc1ccccc1)NC(=O)c1cc(N2CCCC2=O)cc(N(c2ccccc2)S(C)(=O)=O)c1` (some centres not stated), for which the inhibition was 0%.
`ON=C(c1nc2ccccc2[nH]1)c1nc2ccccc2[nH]1` yielded an inhibition of 6%.
On to `O=S(=O)(NCCN1CCCC1)c1cccc(-c2ccc(CNCc3ccsc3)cc2)c1`, for which the inhibition came to 6%.
Regarding `COc1cccc(CCc2nc3c(N4CCC(Cc5ccccc5)CC4)cccc3n2CC2CNCCO2)c1` (configuration not stated), the inhibition was determined as 4%.
Under `CCN(CC)CCN(Cc1ccc(-c2ccc(C(F)(F)F)cc2)cc1)C(=O)Cn1c(CCc2ccc(F)c(C#N)c2)nc(=O)c2ccccc21` stands 0%.
`CCc1c(CCNCCCCCCNCCc2ccc(Br)cc2)ccc(O)c1O` yielded an inhibition of 0%.
The figure for `Nc1c2c(nc3ccc(Oc4ccc(Cl)cc4)cc13)CCCC2` is 0%.
With `Cc1cc(N[C@@H](Cc2ccccc2)C(=O)NCc2cccs2)nc(NCCc2ccccn2)n1`, the inhibition amounted to 0%.
`COc1cc(C=CC(=O)N2CCC(CCN3CCC(c4c[nH]c5ccccc45)CC3)CC2)cc(OC)c1` registered an inhibition of 0%.
Compound `COc1cc2nc(N3CCC(CNC(=O)c4ccc(NC(=O)c5ccc(Cl)cc5)cc4)CC3)nc(N)c2cc1OC` gave an inhibition of 0%.
For `CCNC1=NC2=C(CC(C(C)(C)C)CC2)C2(CCC(C(C)(C)C)CC2)S1` (configuration not stated), the inhibition is 4%.
`Cc1ccc(Cc2c[nH]c(NCCSCc3ccc(CN4CCOCC4)o3)nc2=O)cn1` came in with an inhibition of 0%.
Compound `Cc1cc(-c2c[nH]c3ncc(-c4cccc5ncccc45)cc23)ccc1C(=O)O` displayed an inhibition of 0%.
For `Cc1cccc2nc(-c3ccc(-c4ccc(CN5CCCCC5)cc4)cc3)[nH]c12`, the inhibition turned out to be 0%.
`Cc1cc(I)ccc1Nc1nc2nonc2nc1Nc1ccc(I)cc1C` returned an inhibition of 0%.
In the case of `CS(=O)(=O)c1ccc(CNCc2ccc(-c3cccc(-c4nc5cc(C(F)(F)F)ccc5[nH]4)c3)cc2)cc1`, the inhibition was 8%.
Compound `Fc1ccc(C=NN=c2cc[nH]c3ccccc23)cc1` returned an inhibition of 4%.
Regarding `COc1ccc(OCCCCON2C(=N)N=C(N)NC2(C)C)cc1`, the inhibition was 4%.
Under `COc1cccc(CCN(Cc2ccccc2-c2ccc(CNC3CC(C)(C)NC(C)(C)C3)cc2)C(=O)NC2CCCCC2)c1` stands 0%.
As to `N#Cc1ccc(N2C[C@@H](OCc3ccccc3)C[C@H]2C(=O)NCCC(c2ccccc2)c2ccccc2)c2ccccc12`, the inhibition was 0%.
The compound `CCCCCCOc1ccc(C(=O)N(Cc2ccccc2)c2c(-c3ccccc3)nc3cc(C)ccn23)cc1` gave an inhibition of 3%.
`CCc1cccc2sc(N3CCN(C(=O)c4ccc([N+](=O)[O-])o4)CC3)nc12` yielded an inhibition of 0%.
Compound `CCOc1c(CCNCCCCNCCc2ccc3ccccc3c2OCC)ccc2ccccc12` came in with an inhibition of 0%.
The compound `CN1CCC(Oc2ccc(CN3CC[C@H](NC(=O)c4ccc(Cl)c(F)c4)C3)c3ccccc23)C1` (some centres not stated) displayed an inhibition of 3%.
With `CCN(CC)CCN(Cc1ccc(-c2ccc(C(F)(F)F)cc2)cc1)C(=O)Cn1c(CCc2ccccc2F)nc(=O)c2ccccc21`, the inhibition amounted to 0%.
The compound `Cc1cccc2nc(-c3cccc(-c4ccc(NC(=O)c5ccoc5)cc4)c3)[nH]c12` yielded an inhibition of 0%.
The figure for `O=c1cc(NCCCNCc2cccc(OC(F)(F)F)c2)[nH]c2ccccc12` is 0%; for `O=C(Nc1ccc2c(c1)CCC2)N[C@H]1CCN(Cc2ccc(OCCCN3CCCCC3)cc2)C1` it is 0%; for `CCN1CCC(N(Cc2ccc(-c3ccc(C(F)(F)F)s3)cc2)C(=O)Cn2c(CCc3cccc(F)c3F)nc(=O)c3ccccc32)CC1` it is 7%.
In turn, `Fc1ccc2[nH]c(-c3cccc(-c4ccc(CNCc5cnn(-c6ccccc6)n5)cc4)c3)nc2c1` returned an inhibition of 0%.
Consider `CNCCNCc1ccc(-c2ccc(-c3nc4cc(F)ccc4[nH]3)cc2)cc1`, for which the inhibition is 4%.
Compound `O=C1C(=Cc2c(O)ccc3ccccc23)SC(=NCc2ccccc2)N1Cc1ccccc1` displayed an inhibition of 0%.
Consider `COC(=O)c1cccc(CNCc2cccc(-c3ccc(-c4nc5cccc(C)c5[nH]4)s3)c2)c1`, for which the inhibition stood at 1%.
Under `CCN1CCC(N(Cc2ccc(-c3ccc(C(F)(F)F)cc3)cc2)C(=O)Cn2c(CCc3cccc(F)c3F)nc(=O)c3ccccc32)CC1` stands 3%.
In turn, `Cc1cccc2nc(-c3cccc(-c4ccc(NC(=O)c5cnccc5C(F)(F)F)cc4)c3)[nH]c12` showed an inhibition of 0%.
Under `CCOC(=O)NC1=NC(C)(C)N(OCCCOc2ccc(C)cc2C)C(NC(=O)OCC)=N1` stands 7%; under `CS(=O)(=O)c1cc2c(Nc3ccc(N4CCOCC4)cc3)c(C(N)=O)cnc2cc1Br`, 0%.
As to `COc1ccc2nccc(N3CCC(CCNCc4cc5c(cn4)OCCO5)CC3)c2c1`, the inhibition stood at 6%.
As to `O=C(Nc1cccc(F)c1)N1CCC(CN2CCOC(c3ccccc3)(c3ccccc3)C2)CC1`, the inhibition worked out at 7%.

In general, inhibition refers to how much of the control response was suppressed. A higher inhibition goes with strong suppression.
